Compound activity (PubChem BioAssay)
Shown are actives, neighbours in structure and some others; about 4.1% of the full set was active somewhere.
DAX1 inh-1: NR0B1 (DAX1) inhibition | HEK293 Gal4-DAX1 luciferase reporter, luminescence | inhibition, % at 6.75 µM | 340,000 compounds, 0.99% hits | AID 504766;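 active = inhibition above the mean over all tested compounds plus 3 SD, cut at about 4.2% in these data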;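 also: 0% = DAX1-transfected cells with DMSO and 100% = empty-vector control cells with DMSO; inhibition shows as a rise in luminescence from relieved DAX1 repression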
Target sequence (P51843 207-470 limits assumed): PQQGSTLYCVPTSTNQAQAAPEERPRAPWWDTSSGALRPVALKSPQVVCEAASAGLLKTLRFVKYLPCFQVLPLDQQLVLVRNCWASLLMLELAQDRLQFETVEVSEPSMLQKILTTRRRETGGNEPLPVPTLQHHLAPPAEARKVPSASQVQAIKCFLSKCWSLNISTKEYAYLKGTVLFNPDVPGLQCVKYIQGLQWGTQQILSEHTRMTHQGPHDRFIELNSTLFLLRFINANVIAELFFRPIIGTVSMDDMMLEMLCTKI
ssDAF12 agonist: activators of S. stercoralis DAF-12 nuclear receptor; activation, % at 6.8 µM; HEK293 ssDAF-12/GRIP1 lit1-tk-luc reporter, luminescence; % of 3 µM dafachronic acid response; 370,000 compounds, 1% hits;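 active = activation above the mean over all tested compounds plus 3 SD, cut at about 0.9% in these data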;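 also: 0% = DMSO-only wells and 100% = 3 µM delta7-dafachronic acid wells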
hcDAF-12 act: H. contortus DAF-12 activation, primary screen. HEK293 hcDAF-12 lit1-tk-luc reporter, luminescence; 0% DMSO, 100% Δ7-dafachronic acid. activation, % at 6.8 µM. 370,000 compounds, 1.4% hits;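 active = activation above the mean of all tested compounds plus 3 SD, cut at about 5.5% in these data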;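 also: 100% = response to 3 µM Δ7-dafachronic acid high control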
DAX1 inh-2: DAX1 (NR0B1) inhibition, primary screen. HEK293T StAR-luciferase reporter, SF-1/DAX-1 repression relief. AID 652010. 370,000 compounds, 1.1% hits. inhibition, % at 6.8 µM;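 active = inhibition above the mean over all tested compounds plus 3 SD, cut at about 3.6% in these data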;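 also: 0% = DAX-1 cells with DMSO and 100% = cells lacking DAX-1 with DMSO; higher inhibition means more luminescence from relief of DAX-1 repression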
hgDAF-12 ag: hgDAF-12 agonism, primary luciferase screen; HEK293 GAL4-hgDAF12 UAS-luciferase reporter, agonist luminescence; normalized to butyrate control; activation, % at 6.8 µM; 370,000 compounds, 1.8% hits; AID 687014;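 active = activation above a cutoff set at the mean of all screened compounds plus 3 SD, cut at about 10% in these data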;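 also: 0% = DMSO wells and 100% = sodium butyrate wells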
hgDAF12 ag: confirmation of H. glycines DAF-12 agonists; shares compounds with hgDAF-12 ag; HEK293 GAL4-hgDAF12 luciferase reporter, agonist mode; percent of butyrate response; activation, % at 6.8 µM; 3,300 compounds, 80% hits; AID 743050;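 active = mean activation over triplicate wells above the hit cutoff derived from the earlier primary screen, cut at about 11% in these data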;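 also: 0% = DMSO low control and 100% = 2 mM sodium butyrate high control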
LXRb DAF12 ctr: activates human LXR-beta, counter-screen for DAF-12 agonists; shares compounds with hgDAF-12 ag; HEK293 Gal4-LXR luciferase reporter, 24 h; activation, % at 6.8 µM; 3,300 tested, under 10 active; AID 743051;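 active = mean activation of the triplicate above a set limit carried over from the primary screen, none filed active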
Target sequence (P55055 whole entry, looked up, the tested form may be a part): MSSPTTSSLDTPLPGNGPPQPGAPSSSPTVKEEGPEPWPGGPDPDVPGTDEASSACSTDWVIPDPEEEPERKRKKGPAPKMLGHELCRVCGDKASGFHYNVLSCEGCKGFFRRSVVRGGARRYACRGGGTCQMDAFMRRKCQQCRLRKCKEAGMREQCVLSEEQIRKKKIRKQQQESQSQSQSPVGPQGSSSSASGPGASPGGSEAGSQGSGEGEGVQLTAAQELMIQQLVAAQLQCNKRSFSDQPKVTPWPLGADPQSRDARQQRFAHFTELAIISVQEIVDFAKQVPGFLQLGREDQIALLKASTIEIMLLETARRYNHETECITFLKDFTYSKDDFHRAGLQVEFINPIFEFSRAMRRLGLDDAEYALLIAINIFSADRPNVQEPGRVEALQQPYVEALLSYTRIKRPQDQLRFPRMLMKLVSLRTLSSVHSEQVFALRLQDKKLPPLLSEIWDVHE
An asterisk follows results filed as active; nt = no result shown.

SMILES	DAX1 inh-1	ssDAF12 agonist	hcDAF-12 act	DAX1 inh-2	hgDAF-12 ag	hgDAF12 ag	LXRb DAF12 ctr
Cc1cc(=O)oc2cc(OCC(=O)Nc3nccs3)ccc12	1.0	0.1	5.4	1.9	19.5*	17.8*	0.7
CCOc1ccc(N(CC(=O)NCCSCc2ccccc2Cl)S(C)(=O)=O)cc1	-2.3	-1.6	-2.2	-0.2	0.8	nt	nt
Cc1ccccc1OCc1nc2ccccc2[nH]1	2.3	-0.1	1.7	3.6	19.1*	17.4*	0.7
OC(c1ccccc1)c1nc(/C=C/c2ccccc2)cs1 (stereo not given)	nt	-1.1	4.7	3.3	15.7*	11.3*	0.3
Cc1cccc(NC(=O)NN(C(=O)c2ccccc2Cl)C(C)(C)C)c1	nt	-1.2	-0.8	-0.7	13.4*	2.2	0.0
Cc1cc(C(=O)COC(=O)c2ccc(O)cc2)c(C)n1Cc1ccco1	1.4	0.2	6.0*	4.2*	13.4*	15.9*	0.5
O=C(N[C@H](C(=O)N1CCC[C@H]1C(=O)NCc1ccccc1)C1CCCCC1)c1ccc(Cl)cc1Cl	nt	-1.4	-0.7	-0.9	-1.5	nt	nt
OC[C@H]1O[C@H](c2nc(-c3nc(-c4cccc(-n5cccc5)c4)no3)cs2)C[C@@H]1O	nt	-1.8	-1.3	-1.9	5.1	nt	nt
CCOC(=O)[C@]12CCCC=C1N(Cc1ccc(Cl)cc1Cl)C(=O)[C@H](CC(=O)NCC1CCCCC1)C2	nt	-0.8	-1.1	-0.3	2.7	nt	nt
COc1ccc2oc(-c3ccco3)cc(=O)c2c1	0.5	0.1	3.4	4.5*	18.7*	14.4*	0.8
Cc1cccc2sc(NC(=O)Cn3cccc3)nc12	-1.2	-0.8	-1.2	-1.3	1.9	nt	nt
CCOc1cccc(C(=O)NC(=S)Nc2ccc3c(c2)OCCO3)c1	1.2	-0.8	2.0	0.2	8.1	nt	nt
CC(C)(C)C(=O)NC(=S)Nc1cccc(C(=O)O)c1	1.0	-0.5	3.7	4.3*	14.2*	13.2*	0.3
COc1cc(-n2c(C)nc3cc(C(=O)N4CC(C)CC(C)C4)ccc32)cc(OC)c1OC (stereo not given)	nt	-1.6	-3.3	0.3	-1.8	nt	nt
O=C(Nc1ccc(/C=C/c2nc3ccccc3o2)cc1)c1cccc(C(F)(F)F)c1	0.0	0.0	0.9	0.2	3.8	nt	nt
COc1ccc(OC)c(C(=O)CSc2nnnn2C)c1	0.4	-0.8	-1.9	1.1	-0.9	nt	nt
COC(=O)C[C@H]1CC[C@H]2[C@H](COc3ccc(NC(=O)Nc4ccccc4F)cc3C(=O)N2C)O1	nt	-1.3	-0.8	-0.6	-1.9	nt	nt
CN(C(=O)c1ccc(NC(=O)Cc2ccc(NC(=O)C3CCN(C(=O)C4CCCCC4)CC3)cc2)cc1)C1CCCC1	-0.2	-1.0	-0.3	0.2	3.1	nt	nt
COc1cc(/C=N/O)ccc1OCc1ccc(C(=O)O)cc1	-6.3	0.2	2.6	2.4	13.3*	15.8*	1.0
COc1ccc(C(=O)NC(=S)N2CCC(C)CC2)cc1Br	1.2	-0.6	0.2	0.7	31.7*	-1.1	0.0
c1ccc(C2Oc3ccccc3C3CC(c4cccs4)=NN32)cc1 (stereo not given)	2.4	0.6	5.5	1.2	15.7*	9.6	0.3
CCOc1ccc2nc(NC(=O)c3ccco3)sc2c1	-3.9	0.4	5.1	2.3	16.1*	16.6*	1.0
O=C(/C=C/c1ccnc2ccccc12)c1cccs1	0.6	-0.1	4.0	2.5	13.9*	14.6*	0.8
O=C(Nc1cccnc1)c1sc2cccc(F)c2c1Cl	1.0	-0.9	6.0*	4.1*	17.1*	14.8*	0.4
Nc1ccc2oc(-c3ccccn3)nc2c1	1.8	-0.5	1.6	0.7	4.6	nt	nt
SMILES	DAX1 inh-1	ssDAF12 agonist	hcDAF-12 act	DAX1 inh-2	hgDAF-12 ag	hgDAF12 ag	LXRb DAF12 ctr
CCCn1c(=O)c(C(=O)Nc2ccccc2)c(O)c2ccccc21	-0.5	0.0	4.6	1.1	4.1	nt	nt
COc1cc(/C=N/NS(=O)(=O)c2ccc3ccccc3c2)ccc1OCc1ccc(C(=O)O)cc1	-6.7	-0.3	2.9	3.1	15.5*	12.7*	0.8
COc1ccc(-c2cc(=O)c3cc(O)ccc3o2)cc1	5.2*	0.6	5.1	2.5	24.3*	17.2*	0.7
COc1ccc(NC(=O)Nc2cccc(C)n2)cc1	1.7	-0.6	2.0	2.3	17.2*	12.5*	0.5
CCOC(=O)/C=C/c1cccc(OC)c1O	nt	0.6	1.8	3.8*	14.2*	13.7*	0.5
Cc1noc(C)c1NC(=O)Nc1ccc2c(c1)C(=O)N([C@@H](C)CO)C[C@@H](C)[C@H](CN(C)S(=O)(=O)c1ccc(F)cc1)OCCCC[C@H](C)O2	nt	-1.2	1.3	nt	1.5	nt	nt
CSc1nn(CCC#N)c(=O)[nH]c1=O	nt	-0.4	-0.1	1.2	-2.4	nt	nt
COc1ccc(OCc2cccc(C(=O)NN)c2)cc1	-4.6	-0.6	1.9	3.9*	18.4*	21.3*	0.9
CCC1CCCCN1C(=O)n1ncc(C(O)(c2ccccc2)c2ccccc2)n1 (stereo not given)	nt	-2.1	-3.9	nt	-9.1	nt	nt
CC(C)(C)c1ccc(C(=O)Nc2cccc([N+](=O)[O-])c2)cc1	1.6	-0.1	2.7	3.2	14.0*	13.9*	0.5
O=C(Nc1cccc([N+](=O)[O-])c1)c1[nH]ncc1Cl	0.5	-0.8	4.0	0.9	14.3*	9.3	0.5
CCOC(=O)CN1CCCc2nc(-c3ccc(OC)cc3)ccc21	nt	-0.6	2.8	-0.1	2.1	nt	nt
C[C@H](NC(=O)[C@@H]1CCCN1C(=O)[C@@H]1CCCN1C(=O)c1cccc2ccccc12)c1ccccc1	nt	-0.5	0.8	-0.1	-0.7	nt	nt
CCOc1cc(C2NN=C(c3ccc(C)cc3)S2)ccc1O (stereo not given)	0.6	-0.1	3.6	2.5	14.3*	15.7*	0.6
Cc1ccc(S(=O)(=O)Nc2nc(-c3ccccc3)cs2)cc1	0.7	-0.8	-1.5	0.1	0.1	nt	nt
Cc1ccc(N=Nc2c(N)nn3c(N)c(C#N)c(C)nc23)cc1	2.1	-1.0	-0.2	0.7	1.7	nt	nt
CCCNC(=O)c1cccc(COc2ccccc2OC)c1	-2.3	-0.3	0.9	2.4	16.6*	14.2*	0.5
CCOC(=O)[C@]12CCCCC/C=C\1N(Cc1ccc(OC)cc1)C(=O)[C@H]2CC(=O)NCCc1ccccc1OC	nt	-1.7	-2.7	-0.5	-1.9	nt	nt
Cc1ccc2nc(-c3ccc(NC(=O)CSc4nnc(-c5cc(C)[nH]n5)n4N)cc3)sc2c1	nt	-0.1	1.4	4.4*	13.5*	11.5*	0.6
CCn1nc(C)cc1C(=O)N1CCc2c([nH]c3ccccc23)C1c1cc(F)ccc1F (stereo not given)	nt	0.8	6.2*	0.7	14.4*	12.7*	0.5
Cc1cc(NC(=O)CSc2nnc(-c3ccncc3)n2Cc2ccccc2)n(-c2ccccc2)n1	-0.5	-0.4	-0.5	-0.2	0.1	nt	nt
COc1ccc(NC(=O)N(C)C[C@H]2Oc3c(NS(=O)(=O)c4cccs4)cccc3C(=O)N([C@@H](C)CO)C[C@@H]2C)cc1	0.5	0.2	0.2	-0.3	-0.4	nt	nt
